Assay results published in PubChem BioAssay (NCI).
This is part of a sample that, as a whole, favours compounds with a hit. Of some 83,000 tested, about 20% had one in any assay.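 The endpoint reported here, percent growth, reads 100 for growth as untreated, 0 for no net growth and -100 for all cells dead.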 The source made the active and inactive calls. How the source made its calls: active means growth percent below 10; inactive means the rest.

How the values were obtained:
Test in all cases: NCI-60 one-dose screen, 48 h (100 = growth as untreated, 0 = no growth, -100 = all killed)
Conditions in all cases: 10 µM
SK-MEL-2 melanoma = test system: SK-MEL-2 melanoma
SN12C renal = test system: SN12C renal
UO-31 renal = test system: UO-31 renal
TK-10 renal = test system: TK-10 renal
ACHN renal = test system: ACHN renal
CAKI-1 renal = test system: CAKI-1 renal
A498 renal = test system: A498 renal
CCRF-CEM leukemia = test system: CCRF-CEM leukemia
MOLT-4 leukemia = test system: MOLT-4 leukemia
SR leukemia = test system: SR leukemia
RPMI-8226 leukemia = test system: RPMI-8226 leukemia
OVCAR-8 ovarian = test system: OVCAR-8 ovarian
OVCAR-5 ovarian = test system: OVCAR-5 ovarian
OVCAR-4 ovarian = test system: OVCAR-4 ovarian
SK-OV-3 ovarian = test system: SK-OV-3 ovarian
IGROV1 ovarian = test system: IGROV1 ovarian
OVCAR-3 ovarian = test system: OVCAR-3 ovarian
HS 578T breast = test system: HS 578T breast
NCI/ADR-RES ovarian = test system: NCI/ADR-RES ovarian

Measured: growth

FC(F)(F)c1ccc(-c2cnc(Cl)nc2NCc2cc(C(F)(F)F)cc(C(F)(F)F)c2)cc1
inactive: SN12C renal 12.4% | TK-10 renal 21.8% | CCRF-CEM leukemia 18.8% | MOLT-4 leukemia 21.1% | SR leukemia 26.2% | OVCAR-8 ovarian 15.6% | OVCAR-5 ovarian 35.2% | OVCAR-4 ovarian 19.5% | SK-OV-3 ovarian 43.4% | IGROV1 ovarian 45.5% | HS 578T breast 26.8% | NCI/ADR-RES ovarian 12.5%
active: SK-MEL-2 melanoma -21.6% | UO-31 renal -9.98% | ACHN renal 2.83% | CAKI-1 renal 1.18% | A498 renal -4.04% | RPMI-8226 leukemia 0.828% | OVCAR-3 ovarian 3.89%

COc1ccc(-c2csc(NC(=O)CO[N+](=O)[O-])n2)cc1
inactive: SK-MEL-2 melanoma 81.6% | SN12C renal 102% | UO-31 renal 83.1% | TK-10 renal 106% | ACHN renal 101% | CAKI-1 renal 95.2% | A498 renal 126% | CCRF-CEM leukemia 97.9% | MOLT-4 leukemia 93.1% | SR leukemia 96.1% | RPMI-8226 leukemia 106% | OVCAR-8 ovarian 96.1% | OVCAR-5 ovarian 113% | OVCAR-4 ovarian 103% | SK-OV-3 ovarian 108% | IGROV1 ovarian 97.9% | OVCAR-3 ovarian 101% | HS 578T breast 104% | NCI/ADR-RES ovarian 99.6%

Cc1nc(Nc2nc3ccccc3o2)nc(-c2cccc([N+](=O)[O-])c2)c1C(=O)Nc1ccc(F)c(Cl)c1
active: SK-MEL-2 melanoma -33.7% | SN12C renal 7.04% | TK-10 renal 8.62% | CAKI-1 renal 9.69% | A498 renal -37.2% | MOLT-4 leukemia -23.7% | SR leukemia -8.33% | RPMI-8226 leukemia -41.4% | OVCAR-8 ovarian 6.5% | OVCAR-3 ovarian 6.94% | NCI/ADR-RES ovarian 3.88%
inactive: UO-31 renal 11.3% | ACHN renal 12.9% | CCRF-CEM leukemia 22.8% | OVCAR-5 ovarian 33% | OVCAR-4 ovarian 16% | SK-OV-3 ovarian 10% | IGROV1 ovarian 40.3%

O=C(Nc1cccc(F)c1)Nc1cccc(Cl)c1
inactive: SK-MEL-2 melanoma 101% | SN12C renal 87.4% | UO-31 renal 87.1% | TK-10 renal 116% | ACHN renal 88.1% | CAKI-1 renal 88.8% | A498 renal 36.7% | CCRF-CEM leukemia 84.4% | SR leukemia 49.9% | RPMI-8226 leukemia 66.6% | OVCAR-8 ovarian 78.6% | OVCAR-5 ovarian 94.9% | OVCAR-4 ovarian 87.2% | SK-OV-3 ovarian 114% | IGROV1 ovarian 111% | OVCAR-3 ovarian 14.4% | NCI/ADR-RES ovarian 89.1%
active: MOLT-4 leukemia 4.94%

CCN(Cc1ccccc1)C1CCN(Cc2cc(Br)ccc2O)CC1
inactive: SK-MEL-2 melanoma 69.7% | SN12C renal 44.8% | UO-31 renal 23.5% | TK-10 renal 52.1% | ACHN renal 45.1% | CAKI-1 renal 44.7% | A498 renal 66.2% | CCRF-CEM leukemia 43.5% | MOLT-4 leukemia 61.2% | RPMI-8226 leukemia 21.9% | OVCAR-8 ovarian 59.9% | OVCAR-5 ovarian 68.1% | OVCAR-4 ovarian 36.9% | SK-OV-3 ovarian 76.9% | IGROV1 ovarian 44.6% | OVCAR-3 ovarian 51.8% | NCI/ADR-RES ovarian 36.1%
active: SR leukemia 7.57%

CCCCCC(=O)N1c2ccccc2NC2=C(C(=O)CC(c3ccc(OC)c(OC)c3)C2)C1c1ccc(C(F)(F)F)cc1 (stereo not given)
inactive: SK-MEL-2 melanoma 47.8% | SN12C renal 62% | UO-31 renal 44.9% | TK-10 renal 64.4% | ACHN renal 58.3% | CAKI-1 renal 65.6% | A498 renal 57.2% | CCRF-CEM leukemia 43.5% | MOLT-4 leukemia 37% | SR leukemia 51.8% | RPMI-8226 leukemia 21.6% | OVCAR-8 ovarian 47.1% | OVCAR-5 ovarian 103% | OVCAR-4 ovarian 41.8% | SK-OV-3 ovarian 83.6% | IGROV1 ovarian 63% | OVCAR-3 ovarian 33.1% | NCI/ADR-RES ovarian 58.7%

COc1ccc(-c2cn[nH]c2-c2cc(OC)c(OC)c(OC)c2)cc1
active: A498 renal -12.1% | CCRF-CEM leukemia 6.38% | MOLT-4 leukemia 4.95% | SR leukemia 3.17% | RPMI-8226 leukemia 6.58% | OVCAR-3 ovarian -8.09%
inactive: SK-MEL-2 melanoma 29.2% | SN12C renal 26.3% | UO-31 renal 33% | TK-10 renal 58% | ACHN renal 20.7% | CAKI-1 renal 17.4% | OVCAR-8 ovarian 22.5% | OVCAR-5 ovarian 31.1% | OVCAR-4 ovarian 45% | SK-OV-3 ovarian 10.2% | IGROV1 ovarian 29.4% | HS 578T breast 23% | NCI/ADR-RES ovarian 27.1%

O=C(NC1CCCC1)c1ccc(N2CCC(NCc3cccc(C(F)(F)F)c3)CC2)cc1
inactive: SK-MEL-2 melanoma 108% | SN12C renal 94.2% | UO-31 renal 62.3% | TK-10 renal 101% | ACHN renal 97.9% | CAKI-1 renal 101% | A498 renal 92.1% | CCRF-CEM leukemia 75.7% | MOLT-4 leukemia 70.2% | RPMI-8226 leukemia 71.3% | OVCAR-8 ovarian 95.2% | OVCAR-5 ovarian 94.2% | OVCAR-4 ovarian 89.5% | SK-OV-3 ovarian 98.4% | IGROV1 ovarian 94.1% | OVCAR-3 ovarian 90.4% | HS 578T breast 96.1% | NCI/ADR-RES ovarian 88.3%
active: SR leukemia 0.0064%

C#Cc1ccc(-n2c(/C=C/c3cc(OC)c(OC)c(OC)c3)nc3ncccc3c2=O)cc1
inactive: SN12C renal 82.1% | UO-31 renal 45.8% | TK-10 renal 112% | ACHN renal 60.5% | CAKI-1 renal 64.2% | A498 renal 24.5% | CCRF-CEM leukemia 55.9% | MOLT-4 leukemia 65.2% | SR leukemia 11.2% | RPMI-8226 leukemia 40.9% | OVCAR-8 ovarian 75.1% | OVCAR-5 ovarian 120% | OVCAR-4 ovarian 63.4% | SK-OV-3 ovarian 65.9% | IGROV1 ovarian 56.3% | HS 578T breast 75.4% | NCI/ADR-RES ovarian 54.6%
active: SK-MEL-2 melanoma -2.4% | OVCAR-3 ovarian 4.62%

O=C(O)c1ccc(CNc2ccc(C(=O)CCl)cc2)cc1
inactive: SK-MEL-2 melanoma 96.6% | SN12C renal 99.3% | UO-31 renal 106% | TK-10 renal 104% | ACHN renal 99.3% | CAKI-1 renal 86.7% | A498 renal 61.4% | CCRF-CEM leukemia 48.7% | MOLT-4 leukemia 87.9% | SR leukemia 41.8% | RPMI-8226 leukemia 85.7% | OVCAR-8 ovarian 99.3% | OVCAR-5 ovarian 96.8% | OVCAR-4 ovarian 91% | SK-OV-3 ovarian 100% | IGROV1 ovarian 134% | OVCAR-3 ovarian 90.5% | NCI/ADR-RES ovarian 123%
